Measurements: the supplement of paper PMC8728848
Only a selection was taken, and the strongest signals are over-represented in it overall.

Assays:
Test in all cases: glycan array binding signal (z-score within array); higher = stronger binding
Settings in all cases: glycan notation: IUPAC condensed, linker removed
Fuc(a1-2)Gal(b1-3)GalNAc = target: Fuc(a1-2)Gal(b1-3)GalNAc
Outline: (§1)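 Arrays were curated from the Consortium for Functional Glycomics database, 3228 in total, and kept only where the protein sequence was available. Binding is expressed as a within-array Z-score. This score was averaged across arrays of the same protein sequence at different concentrations or buffers and across linkers, and negative values can be read as non-binding.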

Fuc(a1-2)Gal(b1-4)Glc6S = target: Fuc(a1-2)Gal(b1-4)Glc6S
Outline: as §1

Fuc(a1-2)Gal(b1-4)GlcNAc = target: Fuc(a1-2)Gal(b1-4)GlcNAc
Outline: as §1

[1] = target: Fuc(a1-2)Gal(b1-4)GlcNAc(b1-2)Man(a1-3)[Fuc(a1-2)Gal(b1-4)GlcNAc(b1-2)Man(a1-6)]Man(b1-4)GlcNAc(b1-4)GlcNAc
Outline: as §1

[2] = target: Fuc(a1-2)Gal(b1-4)GlcNAc(b1-3)Gal(b1-4)GlcNAc
Outline: as §1

[3] = target: Fuc(a1-2)Gal(b1-4)GlcNAc(b1-3)Gal(b1-4)GlcNAc(b1-3)Gal(b1-4)GlcNAc
Outline: as §1

[4] = target: Fuc(a1-2)Gal(b1-4)GlcNAc(b1-3)[Fuc(a1-2)Gal(b1-4)GlcNAc(b1-6)]GalNAc
Outline: as §1

[5] = target: Fuc(a1-2)Gal(b1-4)GlcNAc6S
Outline: as §1

[6] = target: Fuc(a1-2)Gal(b1-4)[Fuc(a1-3)]GlcNAc
Outline: as §1

[7] = target: Fuc(a1-2)Gal6S(b1-4)Glc6S
Outline: as §1

[8] = target: Fuc(a1-2)[Gal(a1-3)]Gal(b1-3)GlcNAc(b1-2)Man(a1-3)[Fuc(a1-2)[Gal(a1-3)]Gal(b1-3)GlcNAc(b1-2)Man(a1-6)]Man(b1-4)GlcNAc(b1-4)GlcNAc
Outline: as §1

[9] = target: Fuc(a1-2)[Gal(a1-3)]Gal(b1-4)GlcNAc(b1-2)Man(a1-3)[Fuc(a1-2)[Gal(a1-3)]Gal(b1-4)GlcNAc(b1-2)Man(a1-6)]Man(b1-4)GlcNAc(b1-4)[Fuc(a1-6)]GlcNAc
Outline: as §1

[10] = target: Fuc(a1-2)[Gal(a1-3)]Gal(b1-4)[Fuc(a1-3)]Glc
Outline: as §1

[11] = target: Fuc(a1-2)[Gal(a1-3)]Gal(b1-4)[Fuc(a1-3)]GlcNAc(b1-3)GalNAc
Outline: as §1

[12] = target: Fuc(a1-2)[GalNAc(a1-3)]Gal
Outline: as §1

Fuc(a1-3)GlcNAc = target: Fuc(a1-3)GlcNAc
Outline: as §1

[13] = target: Fuc(a1-3)[Gal(b1-4)]GlcNAc(b1-4)Gal(b1-4)[Fuc(a1-3)]GlcNAc(b1-4)Gal(b1-4)[Fuc(a1-3)]GlcNAc
Outline: as §1

[14] = target: Gal(a1-3)Gal(b1-4)GlcNAc(b1-3)GalNAc
Outline: as §1

[15] = target: Gal(a1-3)Gal(b1-4)[Fuc(a1-3)]GlcNAc(b1-2)Man(a1-3)[Gal(a1-3)Gal(b1-4)[Fuc(a1-3)]GlcNAc(b1-2)Man(a1-6)]Man(b1-4)GlcNAc(b1-4)GlcNAc
Outline: as §1

Gal(a1-6)Glc = target: Gal(a1-6)Glc
Outline: as §1

Gal(b1-3)GalNAc = target: Gal(b1-3)GalNAc
Outline: as §1

[16] = target: Gal(b1-3)GlcNAc(b1-3)Gal(b1-4)Glc
Outline: as §1

[17] = target: Gal(b1-3)[Fuc(a1-4)]GlcNAc(b1-3)Gal(b1-4)[Fuc(a1-3)]GlcNAc
Outline: as §1

[18] = target: Gal(b1-4)GlcNAc(b1-2)Man(a1-3)[Gal(b1-4)GlcNAc(b1-2)Man(a1-6)]Man(b1-4)GlcNAc(b1-4)[Fuc(a1-6)]GlcNAc
Outline: as §1

[19] = target: Gal(b1-4)GlcNAc(b1-2)[Gal(b1-4)GlcNAc(b1-4)]Man(a1-3)[GlcNAc(b1-4)][Gal(b1-4)GlcNAc(b1-2)[Gal(b1-4)GlcNAc(b1-6)]Man(a1-6)]Man(b1-4)GlcNAc(b1-4)GlcNAc
Outline: as §1

[20] = target: Gal(b1-4)GlcNAc(b1-2)[Gal(b1-4)GlcNAc(b1-6)]Man(a1-6)[Gal(b1-4)GlcNAc(b1-2)Man(a1-3)]Man(b1-4)GlcNAc(b1-4)GlcNAc
Outline: as §1

[21] = target: Gal(b1-4)GlcNAc(b1-2)[Gal(b1-4)GlcNAc(b1-6)]Man(a1-6)[GlcNAc(b1-4)][Gal(b1-4)GlcNAc(b1-2)Man(a1-3)]Man(b1-4)GlcNAc(b1-4)GlcNAc
Outline: as §1

[22] = target: Gal(b1-4)GlcNAc(b1-3)Gal(b1-3)GlcNAc
Outline: as §1

[23] = target: Gal(b1-4)GlcNAc(b1-3)GalNAc
Outline: as §1

Gal4S(b1-4)GlcNAc = target: Gal4S(b1-4)GlcNAc
Outline: as §1

[24] = target: GalNAc(a1-3)GalNAc(b1-3)Gal(a1-4)Gal(b1-4)GlcNAc
Outline: as §1

[25] = target: GalNAc(b1-3)Gal(a1-6)Gal(b1-4)Glc
Outline: as §1

[26] = target: GlcNAc(a1-6)Gal(b1-4)GlcNAc
Outline: as §1

Kdn(a2-3)Gal(b1-4)GlcNAc = target: Kdn(a2-3)Gal(b1-4)GlcNAc
Outline: as §1

[27] = target: Neu5Ac(a2-3)Gal(b1-4)[Fuc(a1-3)]GlcNAc(b1-3)Gal
Outline: as §1

[28] = target: Neu5Ac(a2-3)Gal(b1-4)[Fuc(a1-3)]GlcNAc(b1-3)Gal(b1-4)GlcNAc
Outline: as §1

[29] = target: Neu5Ac(a2-6)Gal(b1-4)GlcNAc(b1-2)Man(a1-3)[Neu5Ac(a2-6)Gal(b1-4)GlcNAc(b1-2)Man(a1-6)]Man(b1-4)GlcNAc(b1-4)GlcNAc
Outline: as §1

[30] = target: Neu5Gc(a2-6)Gal(b1-4)GlcNAc
Outline: as §1

B1: CV-2L (Chromobacterium violaceum), Q7NX84 (protein)
chain: MAQQGVFTLPARINFGVTVLVNSAATQHVEIFVDNEPRAAFSGVGTGDNNLGTKVINSGSGNVRVQITANGRQSDLVSSQLVLANKLNLAVVGSEDGTDMDYNDSIVILNWPLG
**Q.** How did the “glycan array binding signal (z-score)” value (Fuc(a1-2)Gal(b1-3)GalNAc) turn out when B1 was run?
**A.** 0.156

**Q.** And the “glycan array binding signal (z-score)” value (Fuc(a1-2)Gal(b1-4)Glc6S)?
**A.** 4.43

**Q.** What about the “glycan array binding signal (z-score)” value (Fuc(a1-2)Gal(b1-4)GlcNAc) of the same binder?
**A.** 5.39

**Q.** And the “glycan array binding signal (z-score)” value [1]?
**A.** 5.17

**Q.** What about the “glycan array binding signal (z-score)” value [2] of the same binder?
**A.** 5.68

**Q.** What about the “glycan array binding signal (z-score)” value [3] of the same binder?
**A.** 5.57

**Q.** And the “glycan array binding signal (z-score)” value [4]?
**A.** 5.71

**Q.** And the “glycan array binding signal (z-score)” value [5]?
**A.** 5.42

**Q.** And the “glycan array binding signal (z-score)” value [6]?
**A.** 0.928

**Q.** And the “glycan array binding signal (z-score)” value [7]?
**A.** 4.37

**Q.** And the “glycan array binding signal (z-score)” value [8]?
**A.** -0.292

**Q.** What about the “glycan array binding signal (z-score)” value [9] of the same binder?
**A.** -0.257

**Q.** What about the “glycan array binding signal (z-score)” value [10] of the same binder?
**A.** -0.019

**Q.** What about the “glycan array binding signal (z-score)” value [11] of the same binder?
**A.** -0.294

**Q.** And the “glycan array binding signal (z-score)” value [12]?
**A.** -0.2

**Q.** What about the “glycan array binding signal (z-score)” value (Fuc(a1-3)GlcNAc) of the same binder?
**A.** 1.49

**Q.** And the “glycan array binding signal (z-score)” value [13]?
**A.** -0.252

**Q.** And the “glycan array binding signal (z-score)” value [14]?
**A.** -0.341

**Q.** And the “glycan array binding signal (z-score)” value [15]?
**A.** -0.319

**Q.** What about the “glycan array binding signal (z-score)” value (Gal(a1-6)Glc) of the same binder?
**A.** -0.347

**Q.** And the “glycan array binding signal (z-score)” value (Gal(b1-3)GalNAc)?
**A.** -0.341

**Q.** And the “glycan array binding signal (z-score)” value [16]?
**A.** -0.304

**Q.** What about the “glycan array binding signal (z-score)” value [17] of the same binder?
**A.** 0.831

**Q.** What about the “glycan array binding signal (z-score)” value [18] of the same binder?
**A.** -0.275

**Q.** What about the “glycan array binding signal (z-score)” value [19] of the same binder?
**A.** -0.334

**Q.** And the “glycan array binding signal (z-score)” value [20]?
**A.** -0.307

**Q.** What about the “glycan array binding signal (z-score)” value [21] of the same binder?
**A.** -0.316

**Q.** What about the “glycan array binding signal (z-score)” value [22] of the same binder?
**A.** -0.343

**Q.** What about the “glycan array binding signal (z-score)” value [23] of the same binder?
**A.** -0.342

**Q.** What about the “glycan array binding signal (z-score)” value (Gal4S(b1-4)GlcNAc) of the same binder?
**A.** -0.355

**Q.** And the “glycan array binding signal (z-score)” value [24]?
**A.** -0.306

**Q.** And the “glycan array binding signal (z-score)” value [25]?
**A.** -0.338

**Q.** What about the “glycan array binding signal (z-score)” value [26] of the same binder?
**A.** -0.342

**Q.** What about the “glycan array binding signal (z-score)” value (Kdn(a2-3)Gal(b1-4)GlcNAc) of the same binder?
**A.** -0.31

**Q.** What about the “glycan array binding signal (z-score)” value [27] of the same binder?
**A.** -0.337

**Q.** What about the “glycan array binding signal (z-score)” value [28] of the same binder?
**A.** -0.308

**Q.** What about the “glycan array binding signal (z-score)” value [29] of the same binder?
**A.** -0.336

**Q.** And the “glycan array binding signal (z-score)” value [30]?
**A.** -0.326
